According to PubChem BioAssay:
The source made the active and inactive calls.

Key:
[1] = molecular target: Albumin (Bos taurus) (UniProt P02769); assay: compounds binding labelled BSA control protein – biochemical, small-molecule microarray, Alexa647 label, 635/667 nm fluorescence, artefact control for SMM control protein annotation, profiling panel (AID 1118); details: BSA-A647 binding, fluorescence 635 nm, higher = more signal;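 also: score merges 667 nm emission intensity and signal-to-noise per printed compound spot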
Albumin (Bos taurus), sequence (P02769 whole entry, looked up): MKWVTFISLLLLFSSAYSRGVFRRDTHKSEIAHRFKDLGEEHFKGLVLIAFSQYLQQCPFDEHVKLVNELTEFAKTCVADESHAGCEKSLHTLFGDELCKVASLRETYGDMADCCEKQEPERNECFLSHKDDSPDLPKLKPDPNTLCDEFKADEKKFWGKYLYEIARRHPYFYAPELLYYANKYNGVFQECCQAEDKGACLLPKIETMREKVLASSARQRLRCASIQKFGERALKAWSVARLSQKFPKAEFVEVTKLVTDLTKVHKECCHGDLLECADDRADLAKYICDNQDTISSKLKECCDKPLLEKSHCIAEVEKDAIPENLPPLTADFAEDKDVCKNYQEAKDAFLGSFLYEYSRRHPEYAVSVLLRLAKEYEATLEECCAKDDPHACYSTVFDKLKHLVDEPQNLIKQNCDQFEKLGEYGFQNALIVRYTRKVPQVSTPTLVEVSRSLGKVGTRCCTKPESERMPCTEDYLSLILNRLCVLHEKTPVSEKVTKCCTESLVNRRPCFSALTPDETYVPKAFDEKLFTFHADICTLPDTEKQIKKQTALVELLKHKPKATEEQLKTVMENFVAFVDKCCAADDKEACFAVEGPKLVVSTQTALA

[2] = probe aXIP binding to arrayed compounds – biochemical, NeuroSMM set, 635/667 nm fluorescence, primary screen (AID 1119); details: small-molecule microarray, higher = more signal, called active from +8 up or from −8 down;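 also: probe is the protein aXip251-270 applied at 1 µg/mL to compound-printed slides; binding of probe to printed compounds measured as 667 nm fluorescence plus signal to noise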
[3] = probe aNOTCH3 binding on compound microarray – biochemical, small-molecule microarray, 635/667 nm fluorescence, primary screen (AID 1120); details: higher = more signal;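 also: probe is a biotin-tagged antibody raised against NOTCH3 rather than NOTCH3 protein; score merges spot fluorescence near 667 nm with spot signal to noise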
[4] = probe aNOTCH2 binding on compound microarray – biochemical, small-molecule microarray, 635/667 nm fluorescence, primary screen (AID 1121); details: higher = more signal;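 also: score merges feature fluorescence read at 667 nm with its signal to noise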
[5] = molecular target: Carbonic anhydrase 2 (Homo sapiens) (UniProt P00918); assay: compounds binding carbonic anhydrase 2 – biochemical, small-molecule microarray, Alexa647-labelled CAII, profiling panel (AID 1122); details: CAII-A647 binding fluorescence, higher = more signal
[6] = COS7 lysate on small-molecule microarray, probe aHis, 635 nm (AID 1123); details: COS7 cell lysate, fluorescence, higher = more signal;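 also: z-score combines 667nm fluorescence intensity with signal-to-noise per printed compound spot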
[7] = probe aLAP1 signal on lysate-treated microarray – cell lysate, small-molecule microarray, COS7 lysate, primary screen (AID 1124); details: probe aLAP1, fluorescence, higher = more signal;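 also: lysate comes from COS7 cells expressing LAP1 and is applied at 0.3 µg/mL; score merges spot fluorescence near 667 nm with signal-to-noise over triplicate slides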
[8] = system: Sam68 (KHDRBS1); assay: compounds binding KHDRBS1 protein – biochemical, small-molecule microarray, 635 nm fluorescence, primary screen (AID 1125); details: higher = more signal;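 also: score merges 667 nm channel intensity with signal to noise over triplicate slides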
[9] = system: Chordin-like protein 2 (CHRDL2); assay: compounds binding chordin-like 2 – biochemical, small-molecule microarray, 635 nm fluorescence, primary screen (AID 1126); details: fluorescence 635 nm, higher = more signal;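 also: printed compound slides probed with Chrdl2 protein at 4 µg/mL for 1 h at 4 C; score merges 667 nm emission intensity with signal to noise over three replicate slides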
[10] = molecular target: Concanavalin-A (Canavalia ensiformis) (UniProt P02866); assay: compounds binding concanavalin A lectin – biochemical, small-molecule microarray, Alexa647 label, 635 nm, artefact control for SMM control protein annotation, primary screen (AID 1127); details: ConA-A647 binding fluorescence, higher = more signal;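 also: z combines 667 nm emission intensity with signal-to-noise across three replicate slides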
Concanavalin-A (Canavalia ensiformis), sequence (P02866 whole entry, looked up): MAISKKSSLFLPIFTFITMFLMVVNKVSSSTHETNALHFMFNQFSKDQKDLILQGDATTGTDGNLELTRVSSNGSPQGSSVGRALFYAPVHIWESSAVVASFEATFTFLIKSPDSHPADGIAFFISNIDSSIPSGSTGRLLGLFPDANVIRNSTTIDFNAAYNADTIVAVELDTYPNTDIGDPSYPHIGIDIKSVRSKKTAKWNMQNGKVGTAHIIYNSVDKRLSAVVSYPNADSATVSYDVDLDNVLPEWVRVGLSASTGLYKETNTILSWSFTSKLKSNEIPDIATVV

| Structure (SMILES) | composite z-score [1] | composite Z-score [2] | composite z-score [3] | composite z-score [4] | composite z-score [5] | composite z-score [6] | composite z-score [7] | composite z-score [8] | composite z-score [9] | composite z-score [10] |
| --- | --- | --- | --- | --- | --- | --- | --- | --- | --- | --- |
| O=C1O[C@@H](c2ccccc2)[C@@H](c2ccccc2)N2[C@@H](c3ccc(O)cc3)[C@]3(C(=O)Nc4ccc(C#CCCO)cc43)[C@@H](C(=O)Nc3nc4ccccc4s3)[C@H]12 | 0.827 | -0.0011 (inactive) | -0.0265 | -0.115 | 0.507 | 0.999 | 0.887 | 1.29 | -0.0623 | 0.616 |
| CCCC[C@@H]1C[C@H]1[C@@H](NC(=O)c1ccccc1)c1ccc(Cl)cc1 | -0.413 | 0.0169 (inactive) | -0.414 | -0.179 | -0.527 | 0.847 | -0.905 | -1.35 | -2.74 | -1.6 |
| COc1ccc(NN2C(C(O)c3ccco3)C=CC3C(=O)N(C4CCCCC4)C(=O)C32)cc1 (stereo not given) | 0.749 | 0.0786 (inactive) | 0.353 | -0.115 | 0.377 | 1.44 | 0.564 | 1.32 | 0.0446 | 1 |
| O=C(CS)NCCCCCCNC(=O)[C@@H]1C[C@@H]2C(=O)N3CCC[C@H]3C(=O)N2[C@@H]1c1cccc(OCCO)c1 | 0.848 | -0.19 (inactive) | -0.225 | 0.0063 | 0.635 | 2.81 | -0.0386 | 1.3 | 0.454 | 1.1 |
| CCN(CC)c1ccc(N2CC=CC34O[C@@H]5/C=C\CCC(C)OC(=O)C5[C@H]3C(=O)N(CCO)[C@@H]4C2=O)cc1 (stereo not given in full) | -0.694 | 0.736 (inactive) | -0.152 | -0.132 | 0.818 | 1.87 | 0.711 | 0.153 | -1.01 | -0.242 |
| CC(C)N1CC=CC23O[C@@H]4C=CCOC(=O)[C@@H]4[C@H]2C(=O)N(C(C)CO)[C@@H]3C1=O (stereo not given in full) | -0.385 | 0.365 (inactive) | -0.149 | -0.0891 | 0.406 | 0.0561 | 1.06 | -0.876 | -1.03 | 0.261 |
| COC(=O)[C@@]1(Cc2ccc(OC)cc2)[C@H]2c3cc(C(=O)N(C)C)n(Cc4nc5ccccc5[nH]4)c3C[C@H]2CN1C(=O)c1ccccc1 | 0.997 | -0.119 (inactive) | 0.515 | -0.112 | 0.781 | 2.27 | -0.0637 | 1.32 | -0.54 | 1.19 |
| C=C1C2CC3C(=C4C(CO[C@@H]4[C@H]4CCCN4S(=O)(=O)c4ccccc4[N+](=O)[O-])C4C(=O)N(C)C(=O)C34)CC2C(=O)N1C (stereo not given in full) | 0.873 | 0.79 (inactive) | 0.0897 | -0.078 | 0.155 | 0.5 | -0.0918 | -0.184 | 0.0301 | 0.131 |
| COCCOC(=O)N1C(=O)[C@@]2(c3cc(C#CC4(O)CCCCCC4)ccc31)[C@H](C(N)=O)[C@H]1C(=O)O[C@H](c3ccccc3)[C@H](c3ccccc3)N1[C@@H]2c1ccc(O)cc1 | 0.21 | -0.014 (inactive) | 0.676 | -0.0349 | 0.181 | 1.27 | 0.298 | 1.12 | 0.47 | 0.866 |
| COCCCNC(=O)[C@@H]1c2ccccc2C(=O)N(Cc2ccccc2C(F)(F)F)[C@H]1c1ccc(CO)cc1 | -1.34 | -0.0662 (inactive) | -0.186 | -0.131 | 0.389 | 1.19 | 0.216 | 0.433 | -0.781 | -0.264 |
| CC(C)CN1C(=O)[C@@]2(Cc3ccccc31)c1ccccc1C(=O)N(Cc1ccccc1C(F)(F)F)[C@H]2c1ccc(CO)cc1 | -0.139 | 0.174 (inactive) | -0.172 | -0.157 | -0.381 | -0.562 | -0.438 | -2.12 | -0.846 | 0.027 |
| CCOC(=O)C1=CC[C@@H](c2ccccc2C(F)(F)F)N(S(=O)(=O)c2ccc(C)cc2)C1 | 0.959 | 0.917 (inactive) | 0.694 | 0.311 | 0.411 | 1.57 | 0.95 | 1.1 | -0.41 | 1.13 |
| COC(=O)Cn1c(C(=O)N2CCCC2)cc2c1C[C@H]1CN(C(=O)c3ccccc3)[C@@](Cc3ccc(F)cc3)(C(=O)OC)[C@@H]21 | 0.827 | -0.14 (inactive) | -0.0888 | -0.036 | 0.885 | 0.965 | 0.0395 | -1.17 | -0.451 | -0.432 |
| Cc1ccc(S[C@]2(C(=O)NC(C)C)CC(=O)N(Cc3ccccc3C(F)(F)F)[C@@H]2c2ccc(CO)cc2I)cc1 | 0.671 | 0.0903 (inactive) | -0.236 | -0.128 | 0.344 | 0.352 | -0.0811 | 0.0747 | -1.35 | -0.03 |
| CC=CC(O)C1C=CC2C(=O)N(c3ccccc3)C(=O)C2N1Nc1ccccc1 (stereo not given) | 0.867 | 0.454 (inactive) | 0.291 | 0.121 | 0.681 | 2.57 | 0.243 | 1.29 | 0.25 | 1.19 |
| CON(C)C(=O)C=C1C[C@@H](c2cccc(Cl)c2)O[C@@H](c2cccc(Cl)c2)O1 | 0.268 | 0.294 (inactive) | 0.0897 | -0.131 | 0.628 | 0.339 | 0.166 | 0.474 | 0.648 | 1.01 |

| Structure (SMILES) | composite z-score [1] | composite Z-score [2] | composite z-score [3] | composite z-score [4] | composite z-score [5] | composite z-score [6] | composite z-score [7] | composite z-score [8] | composite z-score [9] | composite z-score [10] |
| --- | --- | --- | --- | --- | --- | --- | --- | --- | --- | --- |
| CCOC(=O)[C@H]1C/C=C/C[C@H](C(=O)OCC)C(=O)O[C@H]2[C@@H](OC)O[C@H](CO)[C@@H](OC(=O)CCc3ccccc3)[C@@H]2OC1=O | 0.191 | 0.476 (inactive) | 0.996 | 0.0519 | -0.207 | -0.188 | 0.715 | -0.378 | -0.203 | -0.233 |
| NCCCCCCNC(=O)[C@H]1C[C@H]2C(=O)N[C@@H](Cc3ccccc3)C(=O)N2[C@H]1c1ccc(O)cc1 | 0.855 | 0.126 (inactive) | -0.0048 | -0.176 | 0.778 | 0.734 | 0.205 | 1.03 | -0.14 | 1.2 |
| CCCNC(=O)[C@@]1(c2ccc([N+](=O)[O-])cc2)CC(=O)N(C2CCCCC2)[C@@H]1c1ccc(CO)cc1I | 0.529 | 0.116 (inactive) | -0.0328 | -0.0635 | 0.71 | 1.73 | 0.521 | 1.25 | -0.0452 | 1.07 |
| [N-]=[N+]=NCc1ccccc1[C@H]1OC(c2ccc(OCCCO)cc2)=N[C@@]1(CCS(=O)(=O)c1ccccc1)C(N)=O | 0.736 | 0.0553 (inactive) | 0.302 | 0.123 | 0.878 | 3.31 | 1.71 | 1.3 | -0.0208 | 1.2 |
| CCC[C@@H]1C[C@@]1(CCC)[C@@H](NP(=O)(c1ccccc1)c1ccccc1)c1ccc(Cl)cc1 | -0.811 | -1.49 (inactive) | 0.0306 | -0.0166 | -0.0589 | 0.772 | 0.38 | 0.179 | 0.603 | -0.765 |
| CCCCC(=C=CC[C@@H](O)c1ccc(OCCO)cc1)C[C@@H](O)COCc1ccccc1 | -0.28 | -0.114 (inactive) | -0.182 | -0.145 | 0.868 | 0.173 | -0.268 | 0.61 | 0.0396 | -0.382 |
| COC1(C)CN(Cc2ccccc2Br)[C@H](/C=C/c2ccccc2)[C@H](Cc2ccccc2)O1 (stereo not given in full) | -0.403 | 0.0873 (inactive) | -0.236 | -0.198 | 0.0397 | 0.203 | -0.195 | -0.435 | -0.77 | -0.0737 |
| C=CCOC(=O)[C@@H]1[C@H]2C(=O)O[C@H](c3ccccc3)[C@H](c3ccccc3)N2[C@H](c2ccc(OCCOC(=O)[C@H]3C[C@H]4C(=O)N[C@@H](CCCCN(C)C)C(=O)N4[C@H]3c3cccc(OCCO)c3)cc2)[C@@]12C(=O)Nc1ccc(I)cc12 | -0.624 | 0.204 (inactive) | 0.194 | -0.14 | 0.507 | 1.64 | 0.168 | 1.25 | 0.798 | 1.15 |
| C=C(COC)/C(=C/C[C@@H](OC(=O)c1ccncc1)c1cccc(OCCO)c1)c1cnc2ccccc2c1 | 0.716 | 0.161 (inactive) | 0.43 | 0.0815 | 1.01 | 1.91 | 0.919 | 1.31 | 1.44 | 1.24 |
| CCCCN1CC=CC23O[C@@H]4C=CCOC(=O)[C@@H]4[C@H]2C(=O)N(C(C)CO)[C@@H]3C1=O (stereo not given in full) | -1.04 | -0.527 (inactive) | -0.154 | -0.118 | 0.904 | -0.819 | -0.0435 | -1.6 | -1.98 | -1.33 |
| CN1C(=O)[C@@]2(CCS(=O)(=O)c3ccccc3)N=C(c3ccc(OCCCO)cc3)O[C@H]2c2ccccc21 | 0.159 | 0.334 (inactive) | 0.058 | -0.146 | 0.688 | 2.74 | 0.428 | 1.28 | 0.0089 | 1.1 |
| O=C1O[C@@H](c2ccccc2)[C@@H](c2ccccc2)N2[C@@H](c3ccc(O)cc3)[C@]3(C(=O)Nc4ccc(C#CCCO)cc43)[C@@H](C(=O)NC[C@H](O)c3ccccc3)[C@H]12 | 0.273 | 1.62 (inactive) | -0.158 | -0.167 | 0.724 | -0.112 | 0.102 | 0.249 | -1.39 | -0.101 |
| C=CCNC(=O)[C@@H]1[C@H]2C(=O)O[C@H](c3ccccc3)[C@H](c3ccccc3)N2[C@H](c2ccccc2OCCO)[C@@]12C(=O)N(C(=O)OCCOC)c1ccc(C#CC3=CCCCC3)cc12 | 0.706 | 2.45 (inactive) | -0.0699 | -0.0664 | 0.467 | 1.76 | -0.218 | 1.28 | 0.741 | 1.12 |
| COc1ccc([Si](C)(C)[C@@H]2[C@@H](CCn3cc([C@H](O)c4ccccc4)nn3)O[C@]3(C(=O)N(Cc4ccc(N5CCOC5=O)cc4)c4ccccc43)[C@H]2C)cc1 | 0.579 | 0.0409 (inactive) | 0.165 | -0.0502 | 0.0584 | 0.617 | 0.664 | 1.09 | 1.03 | 0.853 |
| CC=CC(O)C1C=CC2C(=O)N(C)C(=O)C2N1N1CCCCC1 (stereo not given) | 1.01 | 0.298 (inactive) | 0.16 | 0.0701 | 0.783 | 2.48 | 0.466 | 1.27 | -0.0061 | 0.915 |
| [N-]=[N+]=NCc1ccccc1C[C@@]1(C(=O)N2CCCCC2)N=C(c2ccc(OCCCO)cc2)O[C@@H]1c1ccccc1N=[N+]=[N-] | 0.79 | 0.131 (inactive) | 0.0522 | -0.13 | 0.378 | 2.1 | -0.0562 | 1.09 | -0.186 | 1.08 |
